Screening data: PubChem BioAssay, National Center for Advancing Translational Sciences (NCATS)
Shown are actives, neighbours in structure and some others; about 17% of the full set was active somewhere.
TDP1 cell CPT: growth inhibition of DT40 Tdp1-/-;hTDP1 cells with camptothecin (screen for TDP1 inhibitors); 420,000 tested, 12% active; Potency, µM (series often up to 46.2 µM), without a hit: at the top dose activity change, negative = growth inhibition, most hits filed as inhibitors; AID 686979; chicken DT40 Tdp1-/-;hTDP1 cells + 20 nM CPT, ATP luminescence, 48 h; note: % is set by controls: 0 for no effect and ±100 for the full control effect; nearly all actives have a fitted effect of over 55% in size
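Chicken DT40 Tdp1-/- cells stably complemented with human TDP1 were seeded at 400 cells/well in medium containing 20 nM camptothecin, exposed to pin-transferred compounds, and grown at 37 °C for at least 48 hr. Viability was read as ATP luminescence.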
ATXN2 expr inh: ATXN2 expression inhibition; HEK-293 ATXN2-luciferase reporter, luminescence, 24 h; Potency, µM (highest dose often 57 µM), inactives show at the highest dose activity change, negative = inhibition, actives largely listed as inhibitors; 360,000 tested, 0.72% active; AID 1745845; note: % is set by controls: 0 for no effect and ±100 for the full control effect; nearly all actives have a fitted effect of over 55% in size
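qHTS (up to 57 uM final) was run with 24 h compound exposure of reporter cells at 37 °C. Each well was multiplexed: SteadyGlo luminescence measured ATXN2-luciferase expression after a fluorogenic Gly-Phe-AFC viability readout (25 uM final).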
TDP1 cell noCPT: qHTS for Inhibitors of human tyrosyl-DNA phosphodiesterase 1 (TDP1): qHTS in cells in absence of CPT | Potency, µM (series often up to 46.2 µM), for the others: top-dose activity change, negative = growth inhibition, most hits filed as inhibitors | AID 686978, 2013 | 420,000 tested, 15% active | DT40 Tdp1-/- hTDP1 cells, no CPT, ATP luminescence, 48 h; note: % is set by controls: 0 for no effect and ±100 for the full control effect; nearly all actives have a fitted effect of over 55% in size
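Stably hTDP1-transfected Tdp1-null chicken DT40 cells were treated with library compounds minus camptothecin and grown for at least 48 hr at 37 °C, after which cellular ATP was quantified by luminescence.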
TGFb SMAD3 inh: TGF-b pathway inhibition | Potency, µM (titrated, usually from 46.1 µM), inactives show at the top dose activity, negative = inhibition, most hits filed as inhibitors | 410,000 tested, 1.2% active | HepG2 CAGA-GFP TGF-b/SMAD3 reporter, GFP fluorescence, 18 h; TGF-beta stimulated, 500 pg/mL final; note: % is set by controls: 0 for no effect and ±100 for the full control effect; nearly all actives have a fitted effect of over 65% in size
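Inhibition of TGF-beta-driven CAGA-GFP reporter expression in HEPG2 cells is measured by cellular GFP fluorescence after 18 h stimulation with 500 pg/mL recombinant TGF-beta in 1% FBS medium at 37 degrees C.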
S2 tox: viability counter-screen for ATXN expression inhibitors; S2 cells (HEK-293 line with an ATXN2-luciferase reporter) viability, CellTiter-Fluor protease fluorescence, 24 h; Potency, µM (doses to about 56.7 µM), actives largely listed as cytotoxic; 400,000 tested, 0.49% active; AID 651635; note: nearly all actives have a fitted effect of over 40% in size
HepG2 viability: kills HepG2 cells in TGF-b inhibitor counter-screen; HepG2 CAGA-GFP viability, ATP luminescence, 18 h; Potency, µM (highest dose often 46.1 µM), for inactives: at the top dose activity change, negative = cytotoxicity, hits mostly cytotoxic; 410,000 tested, 0.76% active; AID 588856
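HepG2 CAGA-GFP cells (1000/well, DMEM with 1% FBS) received compound, then TGF-beta at 500 pg/mL final, and were incubated 18 hours at 37 degrees C. Viability was read by CellTiter-Glo luminescence. Media-only wells were set as complete cell-killing and DMSO as no toxicity.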
* hit, by the source's call; [ ] = another dose, or the depositor's remark. Calls come from the whole dose curve; as a rule, active = well fitted curve in the direction sought with a large enough effect; inconclusive = small, poorly fitted or top-dose-only effect, or another doubt; inactive = no such curve, though single readings can be large; an effect the other way counts as inactive or inconclusive. Potency is the fitted concentration of half-maximal effect.

What do the screens show for `Cc1ccccc1/C=N/NC(=O)c1cccnc1`?
TDP1 cell CPT: 1%; ATXN2 expr inh: -2%; TDP1 cell noCPT: 4%; TGFb SMAD3 inh: -29%; S2 tox: inactive; HepG2 viability: -52%

How did O=C(Cn1cnc2c(NC(=O)OCc3ccccc3)ncnc21)NCCN1CCOCC1 do in these assays?
TDP1 cell CPT: -10%; ATXN2 expr inh: 1%; TDP1 cell noCPT: -7%; TGFb SMAD3 inh: 7%; S2 tox: inactive; HepG2 viability: 4%

How did O=C(CNc1ccc2ccccc2c1)N/N=C/c1ccccn1 do in these assays?
TDP1 cell CPT: inconclusive; ATXN2 expr inh: -28%; TDP1 cell noCPT: 18µM*; TGFb SMAD3 inh: -9%; S2 tox: inactive; HepG2 viability: -46%

Results for COc1ccc(OC)c(S(=O)(=O)N2c3cc(F)ccc3CCC2C)c1 (stereo not given) ?
TDP1 cell CPT: 7.3µM*; ATXN2 expr inh: -9%; TDP1 cell noCPT: inconclusive; TGFb SMAD3 inh: -15%; S2 tox: inactive; HepG2 viability: -20%

How did O=C(Nc1ccc(N2CCOCC2)c(S(=O)(=O)Nc2ccccc2Cl)c1)c1ccccc1 do in these assays?
TDP1 cell CPT: inconclusive; ATXN2 expr inh: -24%; TDP1 cell noCPT: inconclusive; TGFb SMAD3 inh: -18%; S2 tox: inactive; HepG2 viability: -23%

How did Oc1cccc(Nc2c3ccccc3nc3ccccc23)c1 do in these assays?
TDP1 cell CPT: 1.2µM*; TDP1 cell noCPT: 1.8µM*; TGFb SMAD3 inh: inconclusive; HepG2 viability: -43%

What do the screens show for `CCN1CCN(c2ccc(Nc3cc(N(C)C(=O)Nc4c(Cl)c(OC)cc(OC)c4Cl)ncn3)cc2)CC1`?
ATXN2 expr inh: -29%

How did Cc1ccc(CN2CCC(C)(Oc3cccc(Cl)c3)C2)cc1 (stereo not given) do in these assays?
TDP1 cell CPT: 29µM*; ATXN2 expr inh: -26%; TDP1 cell noCPT: inconclusive; TGFb SMAD3 inh: -9%; S2 tox: inactive; HepG2 viability: -11%

What do the screens show for `CSc1nc(COC(=O)NC(C)C)c(COC(=O)NC(C)C)n1Cc1ccccc1`?
TDP1 cell CPT: 9.2µM*; ATXN2 expr inh: -10%; TDP1 cell noCPT: 13µM*; TGFb SMAD3 inh: 1%; S2 tox: inactive; HepG2 viability: 7%

How did O=C(CN(C(=O)CNC(=O)c1cccs1)c1ccc(F)cc1)NC1CCCCC1 do in these assays?
TDP1 cell CPT: 3%; ATXN2 expr inh: 2%; TDP1 cell noCPT: -8%; TGFb SMAD3 inh: 9%; S2 tox: inactive; HepG2 viability: -6%

Results for CC(CC(=O)c1ccccc1)=NCC(O)CN=C(C)CC(=O)c1ccccc1 (stereo not given) ?
TDP1 cell CPT: inconclusive; TDP1 cell noCPT: inconclusive; TGFb SMAD3 inh: -18%; S2 tox: inactive; HepG2 viability: -18%

How did Cc1c(/C=N/NC(=O)CNc2ccccc2)c2ccccn2c1C(=O)c1ccc(Cl)cc1 do in these assays?
TDP1 cell CPT: inconclusive; ATXN2 expr inh: 3%; TDP1 cell noCPT: inconclusive; TGFb SMAD3 inh: -18%; S2 tox: inconclusive; HepG2 viability: -16%

How did CC(=O)c1c(C)[nH]c(C(=O)OCc2cccc(C)c2)c1C do in these assays?
TDP1 cell CPT: 16µM*; ATXN2 expr inh: 43%; TDP1 cell noCPT: 13µM*; TGFb SMAD3 inh: -26%; S2 tox: inactive; HepG2 viability: -19%

Results for CCCNC(=O)c1cc2c(c(-c3cccc(-c4ccccc4F)c3)n1)[C@H](CCO)N(C(=O)CC1CC1)C2 ?
TDP1 cell CPT: 16µM*; ATXN2 expr inh: inconclusive; TDP1 cell noCPT: 16µM*; S2 tox: inconclusive

How did O=c1[nH]c2ccccc2nc1-c1c[nH]c2ccccc12 do in these assays?
TDP1 cell CPT: -23%; ATXN2 expr inh: 3%; TDP1 cell noCPT: 0%; TGFb SMAD3 inh: -13%; HepG2 viability: -14%

How did O=C(O)[C@@H](O)c1ccccc1 do in these assays?
TDP1 cell CPT: 5%; ATXN2 expr inh: 3%; TDP1 cell noCPT: -6%; S2 tox: inactive; HepG2 viability: 6%

Results for COc1ccc2cc(/C=C3\SC(=S)NC3=O)c(N3CCOCC3)nc2c1 ?
TDP1 cell CPT: inconclusive; ATXN2 expr inh: -10%; TDP1 cell noCPT: 12µM*; TGFb SMAD3 inh: 0%; S2 tox: inconclusive; HepG2 viability: 6%

Results for CCn1cc([N+](=O)[O-])c(C(=O)N2N=C(c3ccc(Cl)c(Cl)c3)CC2c2ccccc2O)n1 (stereo not given) ?
TDP1 cell CPT: inconclusive; ATXN2 expr inh: inconclusive; TDP1 cell noCPT: inconclusive; TGFb SMAD3 inh: 11µM*; HepG2 viability: -102%

Results for COc1ccc(C(=O)NCC(c2cccs2)N2CCc3ccccc32)c(OC)c1 (stereo not given) ?
TDP1 cell CPT: inconclusive; ATXN2 expr inh: -13%; TDP1 cell noCPT: 15µM*; TGFb SMAD3 inh: inconclusive; S2 tox: inactive; HepG2 viability: -9%

What do the screens show for `Cc1cc(N2CCCCCC2)nc(-c2ccccc2O)n1`?
TDP1 cell CPT: inconclusive; ATXN2 expr inh: -5%; TDP1 cell noCPT: inconclusive; TGFb SMAD3 inh: -6%; S2 tox: inactive; HepG2 viability: 3%

Results for COc1ccc(/C=C2\Sc3ccc(C(=O)N4CCCC4)cc3N(C)C2=O)cc1OC ?
TDP1 cell CPT: 7%; ATXN2 expr inh: -8%; TDP1 cell noCPT: inconclusive; TGFb SMAD3 inh: -5%; S2 tox: inactive; HepG2 viability: -13%

What do the screens show for `O=C(COC(=O)CCC(=O)c1ccccc1)Nc1nnc(-c2ccccc2)o1`?
TDP1 cell CPT: -17%; ATXN2 expr inh: 2%; TDP1 cell noCPT: -6%; TGFb SMAD3 inh: -12%; S2 tox: inactive; HepG2 viability: -20%

Results for COc1ccc(CNC(=O)Cn2c(SCC(=O)N(C)c3ccccc3)nc3ccccc32)cc1 ?
TDP1 cell CPT: inconclusive; ATXN2 expr inh: 6%; TDP1 cell noCPT: 18µM*; TGFb SMAD3 inh: -8%; S2 tox: inactive; HepG2 viability: 0%

How did COc1ccc2nc(C)cc(N/N=C/c3cccc(OC)c3O)c2c1 do in these assays?
TDP1 cell CPT: inconclusive; ATXN2 expr inh: inconclusive; TDP1 cell noCPT: inconclusive; TGFb SMAD3 inh: inconclusive; HepG2 viability: -101%

How did COc1ccc2c(c1)C=C/C2=C\c1ccc(N(C)C)cc1 do in these assays?
TDP1 cell CPT: -70%; TDP1 cell noCPT: inconclusive; TGFb SMAD3 inh: -2%; HepG2 viability: -30%
